In PubChem BioAssay one finds fold change data, which are given here for 9 molecules.

Molecules are shown by their SMILES. Values joined by “and” are separate entries in the source; they are usually repeats but may differ in a detail not shown here. Equal entries are not always repeated. Active and inactive are the calls of the source.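 How the source made its calls: active means compounds whose cell count with miR-34 switched on is under 0.7 times the count with it off; inactive means the rest.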

A short description of the first experiment: viability loss with induced miR-34 in A549 – imaging, A549 dox-inducible miR-34, nuclei and caspase counts, primary screen (AID 1347080). Further: test concentration not given here. As to conditions: A549 miR-34 inducible, Hoechst nuclei count, 48 h; stronger effect = lower value.
`CC1=C2C[C@H]3[C@@H](CC=C4C[C@@H](O)CC[C@@]43C)[C@@H]2CC[C@]12O[C@@H]1C[C@H](C)CN[C@H]1[C@H]2C`: the fold change is 0.912 (inactive).
Turning to `C[C@]12Cc3cn[nH]c3C[C@@H]1CC[C@@H]1[C@@H]2CC[C@@]2(C)[C@H]1CC[C@]2(C)O`, the fold change was 0.887 (inactive).
Take `CC(=O)Nc1ccc(OC[C@](C)(O)C(=O)Nc2ccc([N+](=O)[O-])c(C(F)(F)F)c2)cc1`: the fold change is 0.963 (inactive).
In the case of `CC(C)(C)c1cc(C=C(C#N)C#N)cc(Br)c1O`, the fold change was 0.886 (inactive).

Staying with this experiment, now noted: A549 miR-34 inducible, Hoechst nuclei count, 48 h; stronger effect = lower value; cell number ratio, induced over uninduced.
In the case of `CCOc1ccccc1-n1c(C(C)N2CCN(C(=O)COc3ccc(Cl)cc3)CC2)nc2ccccc2c1=O` (stereo not drawn), the fold change was 0.777 (inactive).
Still for that read-out and setting: the result for `CN[C@@H]1C[C@H]2O[C@@](C)([C@@H]1OC)n1c3ccccc3c3c4c(c5c6ccccc6n2c5c31)C(=O)NC4` reads 1.19 (inactive); that for `CN1[C@@H]2CC(O)C[C@H]1[C@@H]1O[C@@H]12` (stereo partly drawn), 0.909 (inactive) and 0.934 (inactive).
As for `O=S(=O)(F)Cc1ccccc1`, the fold change was 0.924 (inactive).
As to `COc1ccc(N(C(=O)Oc2c(C)cccc2C)c2ccnc(Nc3ccc(N4CCN(C)CC4)cc3)n2)c(OC)c1`, the fold change was 0.826 (inactive).

Staying with this experiment, now noted: A549 miR-34 inducible, Hoechst nuclei count, 48 h; measured here: relative caspase fold change +Dox/-Dox.
For `CCOc1ccccc1-n1c(C(C)N2CCN(C(=O)COc3ccc(Cl)cc3)CC2)nc2ccccc2c1=O` (stereo not drawn), the fold change turned out to be 0.61.
With `CN[C@@H]1C[C@H]2O[C@@](C)([C@@H]1OC)n1c3ccccc3c3c4c(c5c6ccccc6n2c5c31)C(=O)NC4`, the fold change was 0.478.
Consider `CC1=C2C[C@H]3[C@@H](CC=C4C[C@@H](O)CC[C@@]43C)[C@@H]2CC[C@]12O[C@@H]1C[C@H](C)CN[C@H]1[C@H]2C`, for which the fold change came out at 0.801.
On the same count and under the same terms, the same measure for `CN1[C@@H]2CC(O)C[C@H]1[C@@H]1O[C@@H]12` (stereo partly drawn): 0.912 and 0.808.
Consider `C[C@]12Cc3cn[nH]c3C[C@@H]1CC[C@@H]1[C@@H]2CC[C@@]2(C)[C@H]1CC[C@]2(C)O`, for which the fold change is 2.02.
Turning to `O=S(=O)(F)Cc1ccccc1`, the fold change was 0.551.
For `CC(=O)Nc1ccc(OC[C@](C)(O)C(=O)Nc2ccc([N+](=O)[O-])c(C(F)(F)F)c2)cc1`, the fold change came to 0.857.
Consider `COc1ccc(N(C(=O)Oc2c(C)cccc2C)c2ccnc(Nc3ccc(N4CCN(C)CC4)cc3)n2)c(OC)c1`, for which the fold change was determined as 0.474.
In the case of `CC(C)(C)c1cc(C=C(C#N)C#N)cc(Br)c1O`, the fold change turned out to be 1.14.
